Test results from PubChem BioAssay AID1645879 (National Center for Advancing Translational Sciences (NCATS), 2021).
Inconclusive results are not listed. Calls of active or inactive are those of the source. Calls follow the shape of the dose curve; as a rule, active = well fitted inhibition curve with a large enough effect; inconclusive = small, poorly fitted or top-dose-only effect; inactive = no such curve, though single readings can be large or run the other way.

assay: Counterscreen qHTS assay for inhibitors of N-terminal methyltransferase 1 (NTMT1): SPKRIA Counterscreen Assay; conditions: biochemical qHTS; series mostly up to 99.2 µM
Description: Assay Submitter (PI): Rong Huang Ph.D,
Purdue University, West Lafayette, IN 47907
The N-terminal methytransferase 1 is the first methyltransferase that methylates protein alpha-N-amines and plays an important role in regulating cell mitosis, chromatin interactions and DNA repair. It is observed to be over-expressed in various cancer patient tissues like malignant melanoma and colorectal cancer tissues. Knockdown of NTMT1 in cancer cells causes cell mitotic defects and enhances sensitivity to DNA damaging chemotherapeutics. […] These critical cellular processes in which NTMT1 is implicated, coupled with emerging links to cellular dysfunction, strengthen the inference that NTMT1 is a compelling novel anticancer target. Progress have been made in understanding the molecular properties of NTMT1 and the biological consequences of protein alpha-N-terminal methylation, but there are no specific small molecule probes available for NTMT1 to fully characterize its MTase activity. To address this unmet need, a panel of assay is created and established to enable quantitative high-throughput screening (qHTS) for novel, potent, and selective small molecule NTMT1 inhibitors. Two orthogonal qHTS that use different reagents (ThioGlo vs. MTaseGlo) are developed for primary robotic screening against the NCATS chemical library of more than 400,000 small molecules. Identified inhibitors are reacquired, validated, and further characterized.
MTaseGlo Assay is a luminescence screen that measure the activity of methyltransferases based on the reaction product S-adenosyl homocysteine (SAH). The substrate SAM is converted to SAH upon enzyme activation. MTase-Glo reagent and detection solution convert SAH to ATP and measure the light from the luciferase reaction. Nicotinamide N-methyltransferase (NNMT) is a cystolic enzyme that catalyzes the transfer of a methyl group from the co-factor SAM onto the substrate, nicotinamide (NA) to form 1-methyl-nicotinamide (MNA) and SAH. NNMT MTaseGlo assay is used as a counterscreen to evaluate selectivity of identified inhibitors.
SPKRIA and Ac-RCC-10 control is provided by the Huang laboratory.
PROTOCOL TABLE; SEQUENCE No. (e.g., 1, 2, 3, etc.); […] (e.g., Cells, Incubation, Reagent, etc.); VALUE; DESCRIPTION
1; Reagent; 3 uL; dispense assay buffer.
2; Compound; 23 nL; pin compounds and control into the assay plate.
3; Time; 15 min; room temperature incubation.
4; Reagent; 1 uL; dispensed [4x] substrate or buffer.
5; Time; 30 min; incubate at room temperature.
6; Reagent; 1 uL; dispense MTase-Glo Reagent (R).
7; Time; 30 min; incubate at room temperature.
8; Reagent; 5 uL; dispense [1x] MTase-Glo Detection Solution to allow for ADP to be converted to ATP.
9; Centrifugation; 1,000 RPMs; assay plates were centrifuged.
10; Incubation; 30 min; room temperature.
11; Detection; Luminescence; ViewLux plate reader (clear filter, 10 second exposure).
NOTES (numbers refer to Sequence numbers above; values are from representative experiments)
1; Dispense the assay buffer into Greiner 1536-well black / solid bottom assay plate (Greiner Bio One, Monroe, NC).
2; Pin control inhibitor Ac-RCC1-10 at a final concentration range of 234 nM to 143 uM using a Wako Pin Tool (Wako Automation USA) equipped with a 1536-slotted pin array (Wako Automation, Richmond, VA). Pin compound library into the assay plates (columns 5 - 48) at a final concentration range of 97 nM to 250 uM.
3; Incubate the assay plates at room temperature.
4; Dispense 1 uL of substrate SPKRIA solution (final concentration 1 uM) or 1 uL buffer was added to the wells bringing the final assay volume to 4uL. The assay plate was covered with metal lids.
5; Incubate the assay plate at room temperature.
6; Dispense 1 uL of 5x MTase-Glo Reagent in the assay plate.
7; Incubate at room temperature to allow for SAH to be converted to ADP
8; Dispense 5 uL of 5x MTase-Glo Detection Solution in the assay plate to allow for ADP to be converted to ATP.
9; Assay plates were centrifuged for 15 seconds.
[…]

| SMILES | outcome |
| --- | --- |
| C=CC[C@]1(O)CC[C@H]2[C@@H]3CCC4=CC(=O)CCC4=C3C=C[C@@]21C | inactive |
| CCc1cc(OC)c(C[C@H](C)N)cc1OC | inactive |
| C[C@H](N)C(=O)c1ccccc1 | inactive |
| C[C@@H]1CC2=CC(=O)CC[C@@H]2[C@H]2CC[C@@]3(C)[C@@H](CC[C@]3(C)O)[C@@H]21 | inactive |
| CN(C)CCc1c[nH]c2cccc(O)c12 | inactive |
| C[C@]12CCC(=O)C=C1CC[C@@H]1[C@@H]2CC[C@@]2(C)[C@H]1CC[C@]2(C)O | inactive |
| C[C@]12CC[C@H]3[C@@H](CCC4=CC(=O)CC[C@@H]43)[C@@H]1CC[C@@H]2O | inactive |
| CC[C@]1(O)CC[C@H]2[C@@H]3CCC4=CCCC[C@@H]4[C@H]3CC[C@@]21C | inactive |
